Consider 17 compounds from ChEMBL document CHEMBL1961873, “Compounds: GSK PKIS; Assays: Nanosyn kinase panel” (2012).

Assay [1] deals with Calcium/calmodulin-dependent protein kinase type II subunit alpha (Homo sapiens) (UniProt Q9UQM7). The following applies: at 1 µM.
The target of assay [2] is Calcium/calmodulin-dependent protein kinase type II subunit delta (Homo sapiens) (UniProt Q13557). The following applies: at 0.1 µM.
For assay [3] the target is unchanged. As to conditions: at 1 µM.
In assay [4] the target is T1, Calcium/calmodulin-dependent protein kinase type IV (Homo sapiens) (UniProt Q16566).
T1 sequence (whole entry): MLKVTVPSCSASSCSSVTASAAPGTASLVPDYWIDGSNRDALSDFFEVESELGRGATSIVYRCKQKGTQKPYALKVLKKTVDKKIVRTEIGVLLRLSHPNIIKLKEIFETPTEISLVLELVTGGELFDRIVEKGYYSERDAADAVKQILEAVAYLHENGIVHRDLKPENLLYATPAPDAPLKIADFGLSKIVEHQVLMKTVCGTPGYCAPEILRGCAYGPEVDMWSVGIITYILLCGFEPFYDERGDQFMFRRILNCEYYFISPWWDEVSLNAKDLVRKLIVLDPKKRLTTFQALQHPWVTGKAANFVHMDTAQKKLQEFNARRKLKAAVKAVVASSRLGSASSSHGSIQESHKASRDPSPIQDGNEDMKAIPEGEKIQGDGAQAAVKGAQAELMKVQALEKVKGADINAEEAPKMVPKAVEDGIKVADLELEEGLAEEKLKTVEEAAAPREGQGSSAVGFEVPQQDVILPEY
The following applies: at 0.1 µM.

Assay [5] concerns the target T1, Calcium/calmodulin-dependent protein kinase type IV (Homo sapiens). As to conditions: at 1 µM.
Assay [6] deals with T2, Serine/threonine-protein kinase Chk1 (Homo sapiens) (UniProt O14757).
T2 sequence (whole entry): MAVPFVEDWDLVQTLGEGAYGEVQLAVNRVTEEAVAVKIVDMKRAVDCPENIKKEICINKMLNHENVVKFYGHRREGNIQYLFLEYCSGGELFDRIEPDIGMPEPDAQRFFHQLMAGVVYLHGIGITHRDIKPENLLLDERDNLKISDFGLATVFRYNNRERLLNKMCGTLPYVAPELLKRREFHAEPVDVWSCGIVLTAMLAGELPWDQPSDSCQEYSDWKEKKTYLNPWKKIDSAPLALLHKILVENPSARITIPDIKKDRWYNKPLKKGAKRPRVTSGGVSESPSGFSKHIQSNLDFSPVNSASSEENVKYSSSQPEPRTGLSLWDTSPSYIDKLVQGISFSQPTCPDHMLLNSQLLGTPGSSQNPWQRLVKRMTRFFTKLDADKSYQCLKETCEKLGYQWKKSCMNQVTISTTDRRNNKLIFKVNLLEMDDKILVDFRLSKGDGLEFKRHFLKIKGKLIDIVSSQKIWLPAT
The following applies: at 0.1 µM.

The target of assay [7] is T2, Serine/threonine-protein kinase Chk1 (Homo sapiens). As to conditions: at 1 µM.
The target of assay [8] is Serine/threonine-protein kinase Chk2 (Homo sapiens) (UniProt O96017). As to conditions: at 0.1 µM.
Sequence of Serine/threonine-protein kinase Chk2 (Homo sapiens) (O96017 whole entry): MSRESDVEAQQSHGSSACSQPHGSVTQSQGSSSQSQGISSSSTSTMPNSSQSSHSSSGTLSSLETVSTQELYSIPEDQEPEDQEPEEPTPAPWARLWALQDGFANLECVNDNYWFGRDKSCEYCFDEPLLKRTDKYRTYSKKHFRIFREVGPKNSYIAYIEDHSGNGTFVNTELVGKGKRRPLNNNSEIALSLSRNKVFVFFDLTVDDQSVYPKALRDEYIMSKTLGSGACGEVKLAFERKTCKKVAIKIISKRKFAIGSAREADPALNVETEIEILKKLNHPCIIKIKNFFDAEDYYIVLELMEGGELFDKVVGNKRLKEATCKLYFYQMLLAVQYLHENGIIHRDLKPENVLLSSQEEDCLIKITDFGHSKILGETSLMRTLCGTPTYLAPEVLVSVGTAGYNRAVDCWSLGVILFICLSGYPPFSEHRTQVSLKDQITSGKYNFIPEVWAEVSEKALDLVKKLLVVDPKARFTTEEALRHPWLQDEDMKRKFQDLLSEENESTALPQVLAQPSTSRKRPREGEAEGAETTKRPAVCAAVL
The target is the same in assay [9]. The following applies: at 1 µM.
In assay [10] the target is Death-associated protein kinase 1 (Homo sapiens) (UniProt P53355). As to conditions: at 0.1 µM.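 Also: reported figure is the mean inhibition of DAPK1.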
Sequence of Death-associated protein kinase 1 (Homo sapiens) (P53355 whole entry, looked up): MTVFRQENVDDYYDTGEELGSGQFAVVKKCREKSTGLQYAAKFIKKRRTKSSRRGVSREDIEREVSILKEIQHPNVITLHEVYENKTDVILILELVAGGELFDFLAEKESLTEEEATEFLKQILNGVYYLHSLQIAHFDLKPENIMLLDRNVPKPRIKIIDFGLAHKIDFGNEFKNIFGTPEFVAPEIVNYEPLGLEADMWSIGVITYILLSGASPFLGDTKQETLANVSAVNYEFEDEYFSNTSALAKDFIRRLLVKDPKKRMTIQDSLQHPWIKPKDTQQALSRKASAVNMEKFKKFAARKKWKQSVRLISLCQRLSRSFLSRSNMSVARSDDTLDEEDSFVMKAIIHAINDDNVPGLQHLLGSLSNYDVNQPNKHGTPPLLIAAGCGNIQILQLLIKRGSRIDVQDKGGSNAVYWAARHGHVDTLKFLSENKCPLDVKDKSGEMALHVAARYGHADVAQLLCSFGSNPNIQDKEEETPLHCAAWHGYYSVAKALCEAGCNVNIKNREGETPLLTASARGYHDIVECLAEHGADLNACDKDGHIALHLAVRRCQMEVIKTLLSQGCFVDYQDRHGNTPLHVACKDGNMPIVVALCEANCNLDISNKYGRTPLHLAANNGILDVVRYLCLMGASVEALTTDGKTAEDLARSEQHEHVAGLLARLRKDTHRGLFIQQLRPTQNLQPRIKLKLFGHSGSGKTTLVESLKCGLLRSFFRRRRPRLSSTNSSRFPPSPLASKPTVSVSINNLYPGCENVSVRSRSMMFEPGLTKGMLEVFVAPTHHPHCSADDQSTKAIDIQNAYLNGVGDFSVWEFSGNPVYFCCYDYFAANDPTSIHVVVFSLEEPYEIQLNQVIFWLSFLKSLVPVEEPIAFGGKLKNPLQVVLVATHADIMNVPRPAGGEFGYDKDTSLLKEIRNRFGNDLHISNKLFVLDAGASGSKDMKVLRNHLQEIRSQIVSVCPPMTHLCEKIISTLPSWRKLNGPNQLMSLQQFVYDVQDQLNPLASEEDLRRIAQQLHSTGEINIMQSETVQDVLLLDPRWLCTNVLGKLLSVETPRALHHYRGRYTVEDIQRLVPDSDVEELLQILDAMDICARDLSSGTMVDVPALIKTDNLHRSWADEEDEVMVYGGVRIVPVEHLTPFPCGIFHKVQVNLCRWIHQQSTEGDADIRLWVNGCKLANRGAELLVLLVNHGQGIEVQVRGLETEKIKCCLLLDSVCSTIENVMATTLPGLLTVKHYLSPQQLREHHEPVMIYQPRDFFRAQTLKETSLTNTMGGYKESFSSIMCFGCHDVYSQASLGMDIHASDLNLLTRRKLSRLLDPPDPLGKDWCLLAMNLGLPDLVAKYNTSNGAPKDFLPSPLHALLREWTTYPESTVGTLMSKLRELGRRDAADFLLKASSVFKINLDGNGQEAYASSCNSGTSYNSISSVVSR

Sequence of Calcium/calmodulin-dependent protein kinase type II subunit delta (Homo sapiens) (Q13557 whole entry): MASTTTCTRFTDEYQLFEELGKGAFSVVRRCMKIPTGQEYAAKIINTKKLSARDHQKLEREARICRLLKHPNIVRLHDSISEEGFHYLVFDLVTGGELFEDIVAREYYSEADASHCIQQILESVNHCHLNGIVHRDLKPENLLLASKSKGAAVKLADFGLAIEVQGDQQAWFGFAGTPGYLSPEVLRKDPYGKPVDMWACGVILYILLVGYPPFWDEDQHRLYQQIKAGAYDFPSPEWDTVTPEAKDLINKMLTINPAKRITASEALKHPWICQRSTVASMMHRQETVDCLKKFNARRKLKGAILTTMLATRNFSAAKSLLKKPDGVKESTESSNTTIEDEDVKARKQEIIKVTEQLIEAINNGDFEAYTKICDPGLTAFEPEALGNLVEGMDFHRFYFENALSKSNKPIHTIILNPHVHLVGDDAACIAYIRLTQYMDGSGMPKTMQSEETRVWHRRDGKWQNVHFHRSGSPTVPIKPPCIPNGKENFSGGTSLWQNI
Sequence of Calcium/calmodulin-dependent protein kinase type II subunit alpha (Homo sapiens) (Q9UQM7 whole entry): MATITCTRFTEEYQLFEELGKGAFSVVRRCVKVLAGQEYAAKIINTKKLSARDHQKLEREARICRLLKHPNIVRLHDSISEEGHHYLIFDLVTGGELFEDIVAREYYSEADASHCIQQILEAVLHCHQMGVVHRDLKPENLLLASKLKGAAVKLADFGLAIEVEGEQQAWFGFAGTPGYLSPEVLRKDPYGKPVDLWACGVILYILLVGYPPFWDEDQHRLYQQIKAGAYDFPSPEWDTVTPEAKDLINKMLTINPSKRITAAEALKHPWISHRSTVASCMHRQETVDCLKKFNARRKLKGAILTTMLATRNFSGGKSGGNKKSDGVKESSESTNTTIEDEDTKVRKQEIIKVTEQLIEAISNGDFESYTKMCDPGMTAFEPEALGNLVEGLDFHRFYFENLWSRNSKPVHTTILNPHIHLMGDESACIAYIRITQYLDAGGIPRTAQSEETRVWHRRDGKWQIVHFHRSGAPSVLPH

Regarding `CC(C)c1ccc2c(c1)NC(=O)/C2=N/Nc1ccc(S(N)(=O)=O)cc1`, the inhibition is 0.01% in assay [1]; -0.56% in [2]; 0.81% in assay [3]; -0.87% in assay [4]; 0.54% in [5]; -7.82% in assay [6]. Further, the inhibition in [7] is 0.1%; in assay [8], 0.32%; in assay [9] it was 0.01%; in assay [10], -0.88%.
In the case of `CCOc1nccc2c1nc(-c1nonc1N)n2CC`, the inhibition is 2.47% in assay [1]; 1.48% in assay [2]; 3.36% in [3]; -4.15% in [4]; -3.33% in [5]; 4.09% in assay [6]. The inhibition stood at 5.94% in [7], 2.06% in assay [8], 3.78% in assay [9] and 3.66% in assay [10].
Consider `CCCN1CCCC(c2ccc(Nc3nc(Nc4cc(F)ccc4C(N)=O)c4cc[nH]c4n3)c(OC)c2)C1` (stereo not given), for which the inhibition was 44.9% in assay [1]; 26.9% in assay [2]; 72.8% in [3]; 7.83% in [4]; 36.1% in assay [5]; -4.38% in assay [6]. Further, the inhibition in assay [7] was 8.07%; in assay [8], 48.9%; in assay [9] it was 79.1%; in [10], 3.54%.
With `CS(=O)(=O)CCNCc1nc(-c2ccc3ncnc(Nc4ccc(OCc5cccc(C(F)(F)F)c5)cc4)c3c2)cs1`, the inhibition was 2.45% in assay [1]; 2.93% in assay [2]; 3.53% in assay [3]; 0.68% in [4]; 1.44% in assay [5]; 1.74% in [6]. Further, the inhibition is 5.07% in assay [7], 1.74% in assay [8], 5.27% in assay [9] and 3.32% in assay [10].
With `Cc1ccc2c(-c3ccnc(Nc4cccc(C(F)(F)F)c4)n3)c(-c3ccccc3)nn2n1`, the inhibition in assay [1] is 1.98%; in assay [2] it was 2.93%; in assay [3], 5.15%; in assay [4], 1.16%; in assay [5], 3.52%; in assay [6] it was -6.21%. For the same compound, the inhibition is -9.83% in assay [7], -3.6% in assay [8], -3.73% in assay [9] and -4.51% in assay [10].
For the compound `CN(c1ccc(NC(=O)Nc2ccc(OC(F)(F)F)cc2)cc1)c1ccnc(Nc2cccc(S(N)(=O)=O)c2)n1`, the inhibition in assay [1] is -1.5%; in assay [2], 1.07%; in assay [3] it was 0.14%; in assay [4], -0.96%; in assay [5], 0.59%; in assay [6] it was 1.72%. Besides, the inhibition in [7] is -0.01%; in assay [8], 5.43%; in [9], 25.9%; in assay [10], 3.79%.
In the case of `Cc1cc(Cl)cc2c1NC(=O)C2=NNc1ccc(S(N)(=O)=O)cc1`, the inhibition in [1] is 0.96%; in assay [2], 2.57%; in assay [3] it was -0.12%; in assay [4] it was -0.56%; in assay [5], -3.46%; in [6] it was 2.43%. For the same compound, the inhibition turned out to be 2.86% in assay [7], 1.38% in assay [8], 2.55% in assay [9] and 2.88% in assay [10].
As for `FC(F)(F)c1ccc(-c2nn3ncccc3c2-c2ccnc(Nc3ccc4c(c3)OCCO4)n2)cc1`, the inhibition in assay [1] is -2.19%; in assay [2], -3.32%; in [3], -2.99%; in [4], -4.88%; in assay [5] it was -4.43%; in assay [6], 0.08%. Also, the inhibition in assay [7] stood at 1.68%; in assay [8] it was 3.99%; in assay [9] it was 5.26%; in assay [10] it was 1.54%.
Regarding `C[C@@H](Oc1cc(-n2cnc3ccc(OCC4CCN(C)CC4)cc32)sc1C(N)=O)c1ccccc1C(F)(F)F`, the inhibition was 14.2% in assay [1]; 6.59% in assay [2]; 49.9% in assay [3]; -0.36% in assay [4]; 1.74% in assay [5]; -1.68% in assay [6]. Moreover, the inhibition in assay [7] is 0.33%; in [8], -2%; in assay [9] it was -1.44%; in assay [10] it was -1.34%.
For `CN(C)c1cc2c(Nc3ccc4c(cnn4Cc4ccccc4)c3)ncnc2cn1`, the inhibition in [1] was determined as 2.41%; in assay [2], 2.28%; in assay [3], 2.7%; in [4], 1.84%; in [5] it was 0.37%; in assay [6], 2.49%. In addition, the inhibition worked out at 5.16% in [7], 3.91% in [8], 17.9% in assay [9] and 2.91% in assay [10].
As for `COC(=O)Nc1nc2cc(Oc3ccc(NC(=O)Nc4cccc(Br)c4)cc3)ccc2[nH]1`, the inhibition in assay [1] was determined as 2.07%; in [2], 1.97%; in assay [3], 3.53%; in [4], 1.41%; in assay [5], 2.33%; in assay [6], 2.14%. Moreover, the inhibition in assay [7] stood at 2.72%; in [8], 1.92%; in assay [9] it was 2.2%; in assay [10], 2.43%.
`Nc1ccc(C#Cc2cncnc2Nc2ccc(OCc3cccc(F)c3)c(Cl)c2)cc1`: the inhibition in assay [1] was -1.06%; in [2], 0.73%; in assay [3], 0.72%; in assay [4] it was 1.79%; in assay [5] it was -0.16%; in [6], 0.65%. For the same compound, the inhibition in assay [7] amounted to 0.62%; in assay [8], 1.8%; in assay [9], 0.63%; in [10], 4.63%.
Regarding `COc1cc2ncnc(Nc3ccc4c(cnn4Cc4ccccc4)c3)c2cc1OC`, the inhibition was 0.24% in assay [1]; 1.57% in assay [2]; 4.24% in [3]; -0.17% in assay [4]; 0.05% in assay [5]; 8.66% in assay [6]. The inhibition worked out at 14.1% in [7], 10.7% in assay [8], 35.9% in assay [9] and 9.32% in assay [10].
For `Cc1nc(-c2ccccc2)n2nc(NCCCN3CCOCC3)ncc12`, the inhibition is 3.41% in [1]; 2.22% in [2]; 3.36% in assay [3]; 0.88% in [4]; 2.05% in assay [5]; 1.78% in assay [6]. Also, the inhibition in [7] came out at 3.88%; in assay [8], 2.24%; in [9] it was 4.72%; in assay [10], 3.5%.
For the compound `COC(=O)c1cncc(/C=C/c2c(C)cc(O)cc2C)c1`, the inhibition in assay [1] was 3.06%; in [2] it was 1.37%; in assay [3] it was 3%; in assay [4], -2.74%; in assay [5], -4.13%; in assay [6] it was 3.13%. Also, the inhibition in [7] was determined as 3.49%; in [8] it was 2.38%; in assay [9], 4.27%; in assay [10] it was 4.88%.
On to `CC(C)c1ccc(Nc2nccc(-c3cnn4ncccc34)n2)cc1`, for which the inhibition in assay [1] is 4.19%; in assay [2] it was 2.72%; in [3], 8.29%; in assay [4], 1.15%; in [5], 2.83%; in assay [6], -1.58%. The inhibition in assay [7] is -2.41%; in [8] it was 1.57%; in assay [9] it was 3.38%; in [10], -1.79%.
As for `COc1ccc2ncnc(Nc3ccc(OCc4ccccc4)cc3)c2c1`, the inhibition is 2.13% in assay [1]; 0.77% in [2]; 1.93% in assay [3]; 0.01% in assay [4]; 0.04% in assay [5]; 0.93% in assay [6]. In addition, the inhibition in assay [7] was 3.17%; in [8], 1.65%; in [9], 14.2%; in assay [10] it was 3.34%.

What is called inhibition is the relative decrease from the control value, in per cent.
